90 compounds from PubChem BioAssay AID463173 (ICCB-Longwood Screening Facility, Harvard Medical School, 2010) can be followed below.

Screen size: about 52,000 compounds; about 4,300 (8.3%) were called active. Shown is part of a subset that was picked to be rich in actives. Unmarked numbers belong to inactive results. Cut-off read from the data, not from the text of the source: active = survival mostly below about 52% (no sharp cut-off); inactive = mostly above about 56%.

In this assay the test system is DeltatarO mutant. Kind of assay: S. aureus survival, RN4220 and DeltatarO strains – OD600, teichoic acid synthesis inhibitors, primary screen (AID 463173). Conditions: S. aureus RN4220 wild type/DeltatarO growth, OD600, 18 h, active compounds read low, screened at 18.75 µg/mL (by protocol).
Take `CCOc1ccccc1N1CC(c2nc3ccccc3n2CCOc2ccc(OC)cc2)CC1=O` (stereo not given): the survival is 62%.
Then `CN(C(=O)C(=O)Nc1ccc2nc3n(c(=O)c2c1)CCCCC3)c1cccc(C(F)(F)F)c1`, with 76%; and `CN(C)c1ccc(C(=O)Nc2cccc(-c3nc4cccnc4s3)c2)cc1`, with 49%.
Under `Cc1ccc(C)c(NC(=O)c2cnn(-c3cccc(F)c3)c2C2CCN(C(=O)OC(C)(C)C)CC2)c1` stands 122%; under `Cc1ccc(-c2nc3ncccc3o2)cc1NC(=O)c1ccccc1Br`, 53%; under `CSc1ccc(CCNC(=O)c2ccc(-c3nc(COc4ccccc4)c(C)o3)cc2)cc1`, 91%.
With `COc1cc(NC(=O)c2nn(C)c3c2CS(=O)(=O)c2ccccc2-3)cc(OC)c1`, the survival is 68%.
Regarding `c1ccc(-c2nc(N3CCCCC3)c3ccccc3n2)cc1`, the survival is 96%.
Then `Cc1ccc(N2CCN(C(=O)c3nn(C)c4c3CS(=O)(=O)c3ccccc3-4)CC2C)cc1` (stereo not given), with 56%; and `CN(Cc1ccccc1)c1ccc(-c2nc(-c3ccccc3)no2)cc1[N+](=O)[O-]`, with 69%.
Under `CCCCCCC1CCC(C(=O)NC(C(=O)O)C(C)C)CC1` (stereo not given) stands 49%; under `COc1ccccc1C(=O)NC1(C(F)(F)F)C(=O)Nc2c1c(=O)[nH]c(=O)n2-c1ccc(F)cc1` (stereo not given), 190%; under `CCOc1ccc(CCNC(=O)c2cn(C)c3ccc(S(=O)(=O)N4CCCCC4)cc3c2=O)cc1OCC`, 101%.
For the compound `CCOc1ccccc1Nc1ncnc2c1cnn2-c1ccc(C)cc1`, the survival was 87%.
Then `Cc1cc(Nc2cccc(C(F)(F)F)c2)nc2ccc(NC(=O)c3cccc(Cl)c3)cc12`, with 92%.
Regarding `Cc1ccc(-n2nc(C(=O)Nc3cccc(C#N)c3)c3c4ccccc4n(C)c3c2=O)cc1`, the survival is 129%.
For `CCOC(=O)c1ccc(NC(=O)CC2C(=O)N(c3ccc(F)cc3)C(=O)N2Cc2ccc3c(c2)OCO3)cc1` (stereo not given), the survival is 116%.
Then `CCOc1ccc(NC(=O)Cn2ccn3nc(-c4ccc(OC)c(OC)c4)cc3c2=O)cc1`, with 102%; and `Cc1ccc(Cl)cc1-n1ncc2c(Nc3ccc4c(c3)OCCO4)ncnc21`, with 82%.
Under `Fc1ccc(-c2cn3cc(Cc4ccc(Cl)cc4)sc3n2)cc1` stands 55%; under `CC(C)OCCCN(Cc1ccco1)C(=O)c1cc2c(s1)-c1ccccc1OC2`, -5% (active).
Regarding `Fc1ccc(NCc2nnc3n2CCCCC3)cc1Cl`, the survival is 102%.
Consider `CC(C)NC(=O)CSc1nc(-c2ccco2)cc(C(F)(F)F)n1`, for which the survival was 64%.
Consider `O=C(CSC1=Nc2ccccc2C2=NC(Cc3ccccc3)C(=O)N12)Nc1ccccc1` (stereo not given), for which the survival is 74%.
Then `O=C(CSc1c2c(nc3cc(Cl)ccc13)CCCC2)N1CCN(c2ccccc2F)CC1`, with 50%; and `CCOc1ccc(-c2nonc2NC(=O)c2oc3c(C)c(C)ccc3c2C)cc1OCC`, with 34% (active).
Then `Cc1nn(C(=O)c2ccc(Br)cc2)c(C)c1Sc1ccccc1`, with 2% (active); and `CCCN1C(=O)C2(c3ccccc31)c1c(oc3ccc(F)cc3c1=O)C(=O)N2CCCOC(C)C` (stereo not given), with 93%.
Take `Cc1cccc(CC(=O)N2CC(=O)Nc3ccc(F)cc3C2c2ccccc2)c1` (stereo not given): the survival is 53% (active).
Then `Cc1ccc(C(=O)Nc2ccc(-c3nc4ccccc4o3)cc2)cc1Cl`, with 68%.
As for `COc1cc(NC(=O)CN(C)S(=O)(=O)c2ccc3c(c2)CCCC(=O)N3)cc(OC)c1OC`, the survival is 70%.
For `CC(=O)c1ccc(C(=O)N(Cc2cccnc2)c2nc3c(C)c(C)ccc3s2)cc1`, the survival was -1% (active).
`Cc1nc2c3ccccc3nc(NNC(=O)CCC(=O)N3CCN(c4cc(Cl)ccc4C)CC3)n2n1`: the survival is 55% (active).
As for `Cc1ccc(-c2nc(CCNC(=O)C(=O)Nc3c(C)cccc3C)cs2)cc1`, the survival is 8% (active).
As for `CC(=O)c1cccc(NC(=O)c2ccc3nc(Cc4ccccc4)oc3c2)c1`, the survival was 63%.
Take `COc1ccc(-c2n[nH]c3c2C(c2ccc(O)cc2)N(c2ccc(Br)cc2)C3=O)cc1` (stereo not given): the survival is -3% (active).
As to `CC(C)Sc1nc2sc3c(c2c(=O)n1Cc1ccccc1)CCCC3`, the survival was 13% (active).
In the case of `Cc1cc(=O)n(CC(=O)Nc2cccc([N+](=O)[O-])c2)c(-n2nc(C)cc2C)n1`, the survival was 95%.
In the case of `O=C(N=Nc1c(O)[nH]c2ccccc12)C1C2CCCCC21` (stereo not given), the survival was 95%.
`O=C1C2C3C=CC(C3)C2C(=O)N1c1ccc(-c2nc3ccccc3o2)cc1` (stereo not given): the survival is 89%.
As for `COc1ccc(CCNC(=O)CSc2nc3ccccc3nc2Cc2ccc(Cl)cc2)cc1OC`, the survival is 37% (active).
As for `COc1cc(-c2cc3n(C)c(C)c(CCC(=O)NCc4ccccc4)c(=O)n3n2)cc(OC)c1OC`, the survival is 92%.
Then `COc1ccc(S(=O)(=O)c2nnn(-c3ccc(C)c(Cl)c3)c2C)cc1`, with 99%; and `CCc1cccc(OCC(=O)Nc2ccc(S(=O)(=O)Nc3cc(C)nc(C)n3)cc2)c1`, with 58%.
In the case of `Cc1ccc(OCC(=O)Nc2nc(-c3ccc(Br)cc3)ns2)cc1C`, the survival is 110%.
With `CCOc1ccc(-c2csc(-c3nc(-c4ccc(Br)s4)cs3)n2)cc1`, the survival was 83%.
In the case of `CC(Oc1ccccc1F)C(=O)Nc1ccc(-c2nc3ccccc3s2)cc1` (stereo not given), the survival is 107%.
Regarding `COc1ccc2c(c1)sc1ncc(C(=O)NCc3ccccc3F)c(=O)n12`, the survival is 101%.
As for `CC1CCN(S(=O)(=O)c2nnc(NC(=O)c3cccc(Br)c3)s2)CC1`, the survival was 31% (active).
For `Cc1cc(N2CCC(C)CC2)nc2ccc(NC(=O)Cc3ccccc3Br)cc12`, the survival is 46% (active).
Then `Cc1cc(C)c2oc(C(=O)Nc3ccc(S(=O)(=O)N4CCCCCC4)cc3)cc(=O)c2c1`, with 62%.
Then `Cc1nc2nc(NCc3cccc(Br)c3)[nH]n2c(=O)c1Cc1ccccc1`, with 54%; and `Cc1ccc(S(=O)(=O)c2nnn(CC(=O)Nc3ccccc3C)c2N)cc1C`, with 91%; and `Cc1ccc(NC(=O)Cn2ccn(Cc3ccc(Cl)cc3)c(=O)c2=O)cc1C`, with 111%.
With `CCCC1=Nc2cc(C(=O)N3CCC(C(=O)OCC)CC3)ccc2Sc2ccccc21`, the survival is 79%.
Take `CCc1nnc(NC(=O)c2nc(S(=O)(=O)Cc3ccc(C)cc3)ncc2Cl)s1`: the survival was 42% (active).
For `Cc1cc(N2CCCC2)nc(SCC(=O)c2ccccc2)n1`, the survival was 77%.
Under `COc1ccc(Cl)cc1NC(=O)CCS(=O)(=O)c1nc(-c2cccs2)cc(C(F)(F)F)n1` stands 63%.
Consider `CCC(=O)N1c2ccccc2CC1C(=O)NCCc1ccccc1C` (stereo not given), for which the survival is 71%.
As to `Cc1ccc(Cl)cc1N1CCN(C(=O)Cn2ncc3c4ccccc4n(C)c3c2=O)CC1`, the survival is 54%.
Under `Cc1cccc(C(=O)Nc2nc3c(s2)CCCC3)c1` stands 67%; under `Cn1c(=O)oc2cc(S(=O)(=O)N3CCCC(C(=O)N4CCN(c5ccc(F)cc5)CC4)C3)ccc21` (stereo not given), 92%; under `CCOC(=O)c1cc(NC(=O)c2ccc(F)cc2)c(=O)n2c1oc1ccccc12`, 54%.
Consider `Cc1ccc(NC(=O)c2c(NC(=O)C(F)(F)F)sc3c2CCCCC3)cc1`, for which the survival was -5% (active).
Turning to `O=C(CC1COc2ccccc2O1)NCCc1ccccc1` (stereo not given), the survival was 87%.
For `CC(C)(C)C(=O)Cn1c(=O)n(-c2ccccc2)c(=O)c2c3c(sc21)CCC3`, the survival was 80%.
For `CC(=O)NC1=NN(C(C)=O)C2(S1)C(=O)Nc1ccccc12` (stereo not given), the survival was 90%.
For the compound `O=C(CSc1ccccc1)N1CCc2c([nH]c3ccccc23)C1c1ccc(Cl)cc1` (stereo not given), the survival is 52% (active).
For the compound `O=C(CSc1ncc(-c2ccc(F)cc2)n1Cc1ccco1)OC1CCCCC1`, the survival is 108%.
Then `CCOc1ccc(C(=O)Nc2ccc3oc(-c4ccc(Br)cc4)nc3c2)cc1`, with 68%.
In the case of `CCc1nc(-c2cc(S(=O)(=O)N3CCN(c4ccccc4F)CC3)ccc2OC)no1`, the survival was 42% (active).
Consider `COc1ccc(CN(Cc2ccco2)C(=O)c2ccccc2F)cc1`, for which the survival is 74%.
Then `Cc1ccc(C)c(Cn2nnc(C(=O)NCc3ccc(Cl)cc3Cl)c2N)c1`, with 62%; and `CCn1c2ccccc2c2nnc(SCCN3CCCCC3)nc21`, with 82%; and `CCc1ccc(Cn2c(CNS(=O)(=O)c3ccc(Cl)s3)nc3cccnc32)cc1`, with 66%.
For the compound `CC(C)c1ccc(C(=O)Nc2ccc(-c3nc4ccccc4s3)c(Cl)c2)cc1`, the survival is 216%.
As to `CC1CCCCN1CCCNC(=O)c1sc2ncccc2c1-n1cccc1` (stereo not given), the survival is 25% (active).
As for `CC(=O)c1ccc(NC(=O)CN(C)S(=O)(=O)c2cc3c(cc2Cl)NC(=O)CO3)cc1`, the survival was 72%.
As for `c1ccc(Oc2ccc(N=NN3CCCCC3)cc2)cc1`, the survival is 74%.
In the case of `CCCOc1cccc(C(=O)Nc2cc(-c3nc4ccccc4[nH]3)ccc2C)c1`, the survival is 56% (active).
For `CCc1ccc2c(c1)c(=O)c(C(=O)c1ccc(C)cc1)cn2CC(=O)Nc1ccc2c(c1)OCCO2`, the survival is 61%.
Consider `CCC(=O)N1CCc2cc(S(=O)(=O)Nc3cc(C)ccc3OC)ccc21`, for which the survival is 84%.
With `Cc1ccc(C)c(Cn2c(=O)n(-c3ccc(Cl)cc3)c(=O)c3c(C)c(C)sc32)c1`, the survival is 76%.
Take `CCOC(=O)c1c(SCC(=O)Nc2nc3ccccc3s2)nc(=O)[nH]c1C`: the survival was 6% (active).
With `O=C1C2C3C=CC(C3)C2C(=O)N1c1ccc(Cl)cc1` (stereo not given), the survival was 70%.
Turning to `COc1ccc(-c2cc(C(F)(F)F)nc(SCC(=O)NCC(C)C)n2)cc1OC`, the survival was 137%.
Turning to `CCOC(=O)CCC(=O)Nc1nnc2n1CCS2`, the survival was 66%.
As for `O=C(NCCc1ccc(Cl)cc1)c1c2c(nc3ccccc13)C(=O)N(C1CCCCC1)C2`, the survival is 92%.
As to `CCc1ccc(N=C2NC(=O)CC(C(=O)Nc3ccc(OC)cc3)S2)cc1` (stereo not given), the survival was 87%.
On to `Cc1ccc2nc(-c3ccc(NC(=O)COc4ccc(Br)cc4Br)cc3)sc2c1`, for which the survival was 104%.
